Among all 360,000 compounds or so, about 7,300 (2%) were called active. Only a selection was taken, and actives are over-represented in it overall. A number with no mark means an inactive call. Cut-off read from the data, not from the text of the source: active = inhibition above about 50%; inactive = the rest.
Assay: blockers of TWEAK-induced Fn14 reporter activity – luciferase reporter cells, uHTS, primary screen (AID 1159606)
Conditions: TWEAK-stimulated Fn14 reporter cells, luciferase luminescence, 8 h; at 10 µM; stronger effect = higher value

SMILES | inhibition
C=CCSc1nc2c(c(=O)[nH]1)C(C(C)C)C(C#N)=C(N)O2 (centres undefined) | -24.9%
COc1ccc(S(=O)(=O)N2CCCCC2)cc1NC(=O)COc1ccccc1 | 22.4%
O=C(CCc1ccccc1)Nc1nn[nH]n1 | -6.61%
Cc1nnc(OCC(=O)NCCC2=CCCCC2)c2ccccc12 | 8.22%
O=C(NCCc1ccccc1)c1cccc(NC(=O)c2ccccc2)c1 | -19.1%
CCCCNC(=O)C[C@@H]1C[C@@]2(C(=O)OCC)CCC=C2N(Cc2ccco2)C1=O | 11%
COc1cc([N+](=O)[O-])ccc1NC(=S)N1CCN(c2ccccn2)CC1 | -16.1%
CCCCN(CC)C(=O)c1ccccc1Oc1ccccc1 | 11.6%
CSc1ncccc1C(=O)Nc1ccc2c(c1)OCO2 | 1.24%
CC(=O)OCC(C)n1c(=O)c2ccccc2n1C(C)=O (centres undefined) | 2.6%
Cc1ccc(-c2nc3c(C)cc(Br)cn3c2Cc2ccccc2)cc1 | 13.1%
COc1ccc(CC(=O)NC2CCSc3ccccc32)cc1OC (centres undefined) | 2.41%
O=C(Nc1ccccc1Cl)/C(Cl)=C(\Cl)S(=O)c1ccccc1 (centres undefined) | 105% (active)
O=C(C1CCN(S(=O)(=O)c2ccc(Br)s2)CC1)N1CCN(c2ccccc2)CC1 | 35.1%
CCCCC[C@H](C)N1C[C@@H](COCc2ccccc2)Oc2cc(N3CC[C@@H](N(C)C)C3)ccc2S1(=O)=O | -25%
O=C1N/C(=C/c2cccn2-c2ccccc2)C(=O)N1c1cccc(Cl)c1 | 62.3% (active)
COc1ccc(Cc2nnc(SCC(=O)N(c3ccccc3)C(C)C)n(N)c2=O)cc1 | 4.78%
COc1ccc(/C=C/C(=O)c2ccc(NS(=O)(=O)c3ccc(C)cc3)cc2)cc1O | 60.9% (active)
CC(=O)OCCN(CCCn1c(-c2ccncc2)nc2ccccc21)c1nc(-c2ccc(C)cc2)cs1 | 4.36%
CC1CN/C(=C\C(=O)c2ccc(Br)cc2)C(=O)N1 (centres undefined) | 62.2% (active)
N#Cc1ccc(-c2nc3c(Cl)cc(C(F)(F)F)cn3c2Cc2ccccc2C(F)(F)F)cc1 | -2.71%
Oc1c(Cl)cc(Cl)c(Cl)c1Cc1c(O)c(Cl)cc(Cl)c1Cl | 64% (active)
O=C(Nc1cccc(S(=O)(=O)N2CCCCC2)c1)c1cncc(Br)c1 | 20.6%
Cc1cc2oc(C(=O)Nc3c(C)n(C)n(-c4ccccc4)c3=O)c(C)c2cc1Cl | 4.85%

Reference: PubChem BioAssay AID1159606 (Sanford-Burnham Center for Chemical Genomics, 2016)
